Test results taken from PubChem BioAssay (Tox21).
Several values for one entry are separate records, joined by “and”; a condition that tells them apart may be missing. Equal entries are not always repeated. Results filed as inconclusive are left out. A structure can be active in one record and inactive in another. Activity calls are given as the source filed them. Calls follow the shape of the dose curve; as a rule, active = well fitted curve in the direction sought with a large enough effect in the repeat runs; inconclusive = weak or mixed curves; inactive = no such curve, though single readings can be large; an effect the other way counts as inactive or inconclusive.

How the values were obtained:
[1] = qHTS RealTime-Glo MT Cell Viability Assay in HEK293 cells - 40 hour (AID 1224874); conditions: RealTime-Glo luminescence; max response: stronger effect = lower value; also: nearly all actives have a fitted effect of over 50% in size; also: potency is read from the fitted curve at half-maximal effect
Method in brief: (§1)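 HEK293 + NanoLuc + prosubstrate, 600 cells/well; 5 h, 37 C/5% CO2; compound 23 nL in DMSO by pintool; 37 C; luminescence read at 0, 8, 16, 24, 32 and 40 h time points.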

[2] = A CellTox Green Cytotoxicity Assay to monitor cytotoxicity in HEK293 cells - 24 hour (AID 1224875); also: series mostly up to about 77 µM; nearly all actives have a fitted effect of over 45% in size
Method in brief: (§2)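 Tox21 screen in HEK293: membrane-impermeant cyanine dye fluoresces on binding dead-cell DNA; compound pinned 5 h post-seeding, plates held at 37 C, signal read repeatedly through 40 h.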

[3] = A CellTox Green Cytotoxicity Assay to monitor cytotoxicity in HepG2 cells - 16 hour (AID 1224876); also: nearly all actives have a fitted effect of over 45% in size
Method in brief: (§3)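 Measurements at 0, 8, 16, 24, 32 and 40 h of treatment captured CellTox Green fluorescence in HepG2 cells that had been co-plated with reagent and preincubated 5 h at 37 C/5% CO2.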

[4] = qHTS RealTime-Glo MT Cell Viability Assay in HepG2 cells - 32 hour (AID 1224877); also: nearly all actives have a fitted effect of over 55% in size
Method in brief: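 Tox21 10K library screened in qHTS format on HepG2 cells carrying RealTime-Glo reagents. Compounds were added after a 5 h preincubation, and the luminescent signal from continuous culture was measured repeatedly during 40 h treatment.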

[5] = A CellTox Green Cytotoxicity Assay to monitor cytotoxicity in HepG2 cells - 24 hour (AID 1224878); also: nearly all actives have a fitted effect of over 45% in size
Method in brief: as §3

[6] = A CellTox Green Cytotoxicity Assay to monitor cytotoxicity in HepG2 cells - 40 hour (AID 1224879); also: nearly all actives have a fitted effect of over 40% in size; also: potency is read from the fitted curve at half-maximal effect
Method in brief: as §3

[7] = qHTS RealTime-Glo MT Cell Viability Assay in HEK293 cells - 0 hour (AID 1224880); also: top concentration of the series differs between compounds; nearly all actives have a fitted effect of over 45% in size
Method in brief: as §1

[8] = A CellTox Green Cytotoxicity Assay to monitor cytotoxicity in HEK293 cells - 32 hour (AID 1224881); also: nearly all actives have a fitted effect of over 40% in size
Method in brief: as §2

[9] = A CellTox Green Cytotoxicity Assay to monitor cytotoxicity in HepG2 cells - 0 hour (AID 1224882); also: nearly all actives have a fitted effect of over 35% in size
Method in brief: as §3

[10] = A CellTox Green Cytotoxicity Assay to monitor cytotoxicity in HepG2 cells - 32 hour (AID 1224883); also: nearly all actives have a fitted effect of over 50% in size
Method in brief: as §3
% is scaled to controls: 0 for no effect and ±100 for the full control effect.

COc1ccc2c3c1O[C@H]1[C@@H](O)C=C[C@H]4[C@@H](C2)N(C)CC[C@@]341
30.4 µM (active) and inactive: Potency [6]
active: Potency [1] 24.2 µM
inactive: max response [1] 0.391% | Potency [2] | Potency [3] | outcome [4] | Potency [5] | outcome [7] | Potency [8] | Potency [9] | Potency [10]

CC(C)C#N
inactive: max response [1] 8.8% and 1.31% | Potency [2] | Potency [3] | outcome [4] | Potency [5] | Potency [6] | outcome [7] | Potency [8] | Potency [9] | Potency [10]

O=C(O)c1ccccn1
inactive: max response [1] -2.82% and 14.7% | Potency [2] | Potency [3] | outcome [4] | Potency [5] | Potency [6] | outcome [7] | Potency [8] | Potency [9] | Potency [10]

CN=C=S
inactive: max response [1] 6.14% and -4.64% | Potency [2] | Potency [3] | outcome [4] | Potency [5] | Potency [6] | outcome [7] | Potency [8] | Potency [9] | Potency [10]

COP(N)(=O)SC (configuration not stated)
inactive: max response [1] -1.86% and 15.3% | Potency [2] | Potency [3] | outcome [4] | Potency [5] | Potency [6] | Potency [8] | Potency [9] | Potency [10]

[N-]=[N+]=[N-]
inactive: max response [1] -10.7% and 2.12% | Potency [2] | Potency [3] | outcome [4] | Potency [5] | Potency [6] | outcome [7] | Potency [8] | Potency [9] | Potency [10]

Nc1c(Cl)c(Cl)nc(C(=O)O)c1Cl
inactive: max response [1] 19.5% and -5.11% and 22.8% | Potency [2] | Potency [3] | outcome [4] | Potency [5] | Potency [6] | outcome [7] | Potency [8] | Potency [9] | Potency [10]

O=C(NC(=O)c1c(F)cccc1F)Nc1cc(Cl)c(OC(F)(F)C(F)C(F)(F)F)cc1Cl (configuration not stated)
inactive: max response [1] -33.5% | Potency [2] | Potency [3] | outcome [4] | Potency [5] | Potency [6] | Potency [8] | Potency [9] | Potency [10]

C=CC(N)=O
inactive: max response [1] 0.5% and -10.4% | Potency [2] | Potency [3] | outcome [4] | Potency [5] | Potency [6] | outcome [7] | Potency [8] | Potency [9] | Potency [10]

CC(C)(C)OOC(=O)c1ccccc1
inactive: max response [1] -10.9% and 1.81% | Potency [2] | Potency [3] | outcome [4] | Potency [5] | Potency [6] | Potency [8] | Potency [9] | Potency [10]

CCCCN(CCCC)SN(C)C(=O)Oc1cccc2c1OC(C)(C)C2
inactive: max response [1] -26.5% | Potency [2] | Potency [3] | outcome [4] | Potency [5] | Potency [6] | outcome [7] | Potency [8] | Potency [9] | Potency [10]

Cc1[nH]c(=O)n(C(C)(C)C)c(=O)c1Cl
inactive: max response [1] -2.63% and 1.93% | Potency [2] | Potency [3] | outcome [4] | Potency [5] | Potency [6] | outcome [7] | Potency [8] | Potency [9] | Potency [10]

CCOP(=S)(OCC)SCCSCC
inactive: max response [1] 5.05% and 1.7% | Potency [2] | Potency [3] | outcome [4] | Potency [5] | Potency [6] | outcome [7] | Potency [8] | Potency [9] | Potency [10]

CN(C)[C@@H]1C(=O)C(C(N)=O)=C(O)[C@@]2(O)C(=O)C3=C(O)c4c(O)cccc4[C@@](C)(O)[C@H]3C[C@@H]12
inactive: max response [1] 8.71% and 13.3% and -4.27% | Potency [2] | Potency [3] | outcome [4] | Potency [5] | Potency [6] | outcome [7] | Potency [8] | Potency [9] | Potency [10]

CC(C)(C)OOC(C)(C)C
inactive: max response [1] 1.79% and 12.3% | Potency [2] | Potency [3] | outcome [4] | Potency [5] | Potency [6] | outcome [7] | Potency [8] | Potency [9] | Potency [10]

CC1OC(C)OC(C)O1 (configuration not stated)
inactive: max response [1] 8.31% and 5.6% | Potency [2] | Potency [3] | outcome [4] | Potency [6] | outcome [7] | Potency [8] | Potency [9] | Potency [10]

Cc1ccc(N)cc1N
inactive: max response [1] 14.6% | Potency [2] | Potency [3] | outcome [4] | Potency [6] | outcome [7] | Potency [8] | Potency [9] | Potency [10]

c1ccc2c(c1)Oc1ccccc1O2
inactive: max response [1] 4.43% and 0.097% | Potency [2] | Potency [3] | outcome [4] | outcome [7] | Potency [8] | Potency [9] | Potency [10]
30.5 µM (active) and inactive: Potency [6]

O=[N+]([O-])c1ccccc1
inactive: max response [1] 6.12% and 17.8% | Potency [3] | outcome [4] | Potency [5] | Potency [6] | outcome [7] | Potency [8] | Potency [9] | Potency [10]

CCOP(=S)(OCC)Oc1cnc2ccccc2n1
inactive: max response [1] 0.949% | Potency [3] | outcome [4] | Potency [5] | Potency [6] | outcome [7] | Potency [8] | Potency [9] | Potency [10]

ClCCBr
inactive: max response [1] -0.15% and 0.955% | Potency [2] | Potency [3] | outcome [4] | Potency [6] | outcome [7] | Potency [8] | Potency [9] | Potency [10]
